Drawing on PubChem BioAssay AID463190 (Sanford-Burnham Center for Chemical Genomics, 2010), this text covers inhibition for 94 compounds.

The campaign covered roughly 330,000 compounds. About 7,300 (2.2%) were called active. The sample holds actives, similar compounds and a random draw of the others, so the mix is not that of the screen. A number with no mark means an inactive call.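 Rule for the calls: active = inhibition of at least 40%; inactive = the rest.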

The test can be described thus: growth inhibitors of tim10-1 mutant yeast, primary screen, luminescence, uHTS (AID 463190).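 Note: mutant grown at 25 °C; 0% = DMSO wells with yeast and 100% = wells holding no yeast.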 The note with it: S. cerevisiae tim10-1 ts strain growth, BacTiter-Glo, 24 h; at 20 µM; hits give high values.
As usually defined, the inhibition is the drop in the measured response relative to a control, in per cent. Turning to `CCn1c(=O)c([N+](=O)[O-])c(NCc2ccc3c(c2)OCO3)c2ccccc21`, the inhibition was 2.3%. Consider `COC(=O)CSc1snnc1-c1ccc(Cl)c(Cl)c1`, for which the inhibition was 47.3% (active). The result for `CCN(CC(=O)Nc1ccccc1C(=O)NC1CC1)Cc1cccs1` reads 17.5%; that for `S=C(Nc1cccc(Cl)c1)Nc1ccc2c(c1)OCCO2`, 32.9%; that for `CCCCNC(=O)C(C)N(CCN(C)C)C(=O)CCCN1C(=O)NC(c2ccc(Cl)cc2)C(C(=O)OCc2ccccc2)=C1C` (centres undefined), 6.33%.

As to `CC(=O)Oc1c(C(=O)c2nnc(C)o2)c(=O)n(Cc2ccccc2)c2ccccc12`, the inhibition was 7.1%. Turning to `O=C(NC1Cc2ccccc2C1)c1cc(COc2cccc(C(F)(F)F)c2)on1`, the inhibition is 18.4%. In the case of `C=CCNC(=O)c1ccccc1SCc1c(C)noc1C`, the inhibition was 18%.

Turning to `CCOc1ccc(OCC)c(-c2c(=O)n(OCc3ccc(Cl)cc3)c3ccccc3[n+]2[O-])c1`, the inhibition was 26.2%. As to `CCOC(=O)N/N=C/c1cccnc1`, the inhibition was 5.36%. In the case of `CCC(NC(=O)c1ccccc1NC(=O)c1ccccc1)C(=O)NNC(=O)CSc1nc2ccccc2o1` (centres undefined), the inhibition is 11%. As to `O=S(=O)(Nc1ccccn1)c1cccc(S(=O)(=O)c2ccc(Cl)cc2)c1`, the inhibition is 14.9%.

Take `CC(=O)Cc1nsc(NC(=O)c2csc3c2CCCC3)n1`: the inhibition was 41.9% (active). For the compound `O=S(=O)(Nc1ccc2nc(N3CCOCC3)sc2c1)c1ccccc1`, the inhibition is 3.87%.

Regarding `C=CCn1c(SCc2c(C)noc2C)nc2sc3c(c2c1=O)CCC(C)C3` (centres undefined), the inhibition was -4.33%. The result for `O=[N+]([O-])c1ccc2nc(-c3ccccn3)[nH]c2c1` reads 34.1%. As for `CCOC(=O)Cc1csc(NC(=O)CSc2nnc(-c3cccnc3)n2Cc2ccco2)n1`, the inhibition is 13.4%. `CC1=C(/C=C/C(C)=C/C=C/C(C)=C/C=C/C=C(C)/C=C/C=C(C)/C=C/C2=C(C)CCCC2(C)C)C(C)(C)CCC1`: the inhibition is 10.6%. Turning to `COc1ccc(C(=O)NCC(=O)N/N=C/c2ccc([N+](=O)[O-])s2)cc1OC`, the inhibition is 16.7%. In the case of `Cc1cccc(OCC(=O)NCCNC(=O)c2cccnc2)c1`, the inhibition is -27.3%. For the compound `O=C1c2ccccc2C(=O)c2c1cccc2N1CCN(Cc2ccccc2)CC1`, the inhibition was 49.4% (active). For the compound `CCn1c(C)cc(=O)cc1-c1ccc(Cl)cc1`, the inhibition was 8.56%.

In the case of `Cc1nn(Cc2ccc(F)cc2)c(C)c1NC(=O)c1cccnc1Cl`, the inhibition was -0.56%. The result for `CCN1CCN(C(c2cccnc2)c2cc(Cl)c3cccnc3c2O)CC1` (centres undefined) reads 50.7% (active); that for `CN1C(=O)[C@H]2[C@@H](/C=C/c3ccccc3)N3C(=O)CN(Cc4ccc(-c5ccccc5)cc4)C(=O)[C@@]3(C)[C@H]2C1=O`, 1.58%; that for `COc1ccc2c(c1)c(C(=O)N/N=C/c1cccs1)c(C)n2C`, 44.8% (active). In the case of `CCOC(=O)c1c(CN(C)C)n(-c2ccccc2)c2cc(Br)c(O)cc12`, the inhibition is 10.1%. In the case of `Cc1[nH]c2ccc(C(=O)N3CCN(C)CC3)cc2c1C`, the inhibition was -12.6%. As to `CC(C)(C)C(=O)/C(C#N)=C/c1ccc(O)cc1`, the inhibition was 8.78%.

In the case of `COc1ccc2ccn(C)c2c1`, the inhibition was -6.1%. The result for `CCN(Cc1ccncc1)C(=O)CCc1ccccc1` reads -0.112%.

Consider `Cc1cccc(NC(=S)NCc2ccc3[nH]c4c(c3c2)CCCC4)c1`, for which the inhibition is 41.3% (active). Regarding `COc1ccc(S(=O)(=O)NCc2cccnc2)cc1NC(=O)c1ccc(C)cc1`, the inhibition is 8.35%.

For the compound `CC(C)c1ccc(NC2CCCN(C(=O)c3ccncc3)C2)cc1` (centres undefined), the inhibition was 8.48%. The result for `COc1ccc(-n2nc(C(=O)NCC(=O)N3CCN(c4ccccc4OC)CC3)c3ccccc3c2=O)c(OC)c1` reads 1.49%; that for `CCOC(=O)c1c(C)oc2ccc(OCC(=O)N(CC)CC)cc12`, 14.2%. Consider `COc1ccc(-n2c(SCC(=O)OC(C)C)nnc2-c2ccccn2)cc1`, for which the inhibition was 34.2%. Regarding `COC(=O)C1(CCSC)NC(c2ccc(OC)cc2OC)C2C(=O)N(c3cccc(C(C)=O)c3)C(=O)C21` (centres undefined), the inhibition was 8.92%. Regarding `CS(=O)(=O)c1ccc(C(=O)OCC(=O)NNC(=O)COc2ccc(Cl)cc2)cc1`, the inhibition was -15.1%.

As to `CCc1nn(CCCC(=O)Nc2ccc(C)cc2C)c(=O)c2cc3occc3n12`, the inhibition is 41.6% (active).

As for `CCOC(=O)c1ccc(NC(=O)CS(=O)(=O)c2cn(CC)c3ccccc23)cc1`, the inhibition was 14.8%. On to `Clc1ccccc1CSc1nnc(-c2ccco2)c(-c2ccco2)n1`, for which the inhibition was 41.7% (active). The result for `CC(C)(C)c1ccc(C(=O)NNC(=O)Cc2ccccc2)cc1` reads -12.1%.

Consider `CC1OC2C(OC1C)N(S(C)(=O)=O)CCN2S(C)(=O)=O` (centres undefined), for which the inhibition is 1.46%. As to `C[C@H](CO)N1C[C@H](C)[C@@H](CN(C)S(=O)(=O)c2ccc(F)cc2)Oc2c(NC(=O)Nc3ccccc3)cccc2C1=O`, the inhibition is -4.64%. On to `COc1cc(C=NNC(=O)c2cccnc2)ccc1OC(=O)c1ccccc1F`, for which the inhibition was 4.11%. The result for `O=C(COC(=O)CCCSc1nc2ccccc2[nH]1)Nc1ccc(Oc2ccccc2)cc1` reads 14.2%. Take `COc1ccc(/C=C(\C#N)C(=O)OCC(=O)N(C)C2CCS(=O)(=O)C2)cc1` (centres undefined): the inhibition is -4.56%. The result for `COC(=O)/C=C/C(=O)NCc1ccco1` reads -3.84%; that for `CC(=O)Nc1ccc(Sc2ccccc2C(=O)N2CCCC2)cn1`, 7.35%; that for `CCN(CC(=O)NCc1ccco1)S(=O)(=O)c1ccc(F)cc1`, -17.2%. The result for `CCOC(=O)C1(S(=O)(=O)c2ccccc2)CCN(Cc2ccccc2)CC1` reads 41.1% (active); that for `CC(OC(=O)c1ccccc1OCc1ccc(Cl)cc1)C(N)=O` (centres undefined), -12.2%. For `CCc1cc(C(=O)c2ccc(OC)cc2)c(NC(=O)CN2CCN(C)CC2)s1` the value was 17.7%.

`COc1cc(NS(=O)(=O)c2ccc3ccccc3c2)c2ncccc2c1`: the inhibition is 40.5% (active). The result for `Cc1ccc(C(=O)C(C)OC(=O)Cc2n[nH]c(=O)c3ccccc23)cc1C` (centres undefined) reads -2.29%; that for `N#Cc1cccc(NC(=O)C2CCCN(C(=O)c3ccc(Cl)cc3)C2)c1` (centres undefined), 7.79%. The result for `CCS(=O)(=O)Nc1ccc(C2=NN(S(=O)(=O)c3ccc(F)cc3)C(c3ccco3)C2)cc1` (centres undefined) reads 13.9%. Regarding `COc1ccccc1C(=O)NCC(=O)NCCSc1ccc(Br)cc1`, the inhibition was 12.5%.

Consider `CC1CCc2sc3nc(N4CCN(CCO)CC4)n4ncnc4c3c2C1` (centres undefined), for which the inhibition is 40.6% (active).

Regarding `COc1ccccc1-n1c(=S)[nH]c2c(sc(=S)n2-c2ccc(C)cc2C)c1=O`, the inhibition was 8.48%. For `COc1ccccc1C1SCCN1C(=O)c1ccc([N+](=O)[O-])cc1` (centres undefined) the value was 41.9% (active).

As to `Cc1ccc(-c2csc(NC3OC(=O)c4ccccc43)n2)cc1` (centres undefined), the inhibition was 5.08%.

As to `CC(C)Cc1nnc(NC(=O)CN2C(=O)NC3(CCCCC3)C2=O)s1`, the inhibition is -6.92%. `CC(=O)Oc1cccc(C(=O)Nc2ccccc2NC(=O)c2cccc(OC(C)=O)c2)c1`: the inhibition was -9.31%. In the case of `O=C(c1ccc2nc(N3CCOCC3)sc2c1)N1CCN(c2ccc(Cl)cc2)CC1`, the inhibition is 49.1% (active). In the case of `CCOCCn1c(-c2ccccc2)nc2ccccc21`, the inhibition is -13.4%. As to `CCn1c(/C=C/c2ccc([N+](=O)[O-])o2)nc2ccccc2c1=O`, the inhibition was 69.9% (active).

For `Nc1c(N(CCO)C(=O)C2CCCCC2)c(=O)[nH]c(=O)n1Cc1ccccc1`, the inhibition was 15.1%. As to `O=C(/C=C/Sc1ncn[nH]1)c1ccc(Cl)cc1`, the inhibition is 61.4% (active). Turning to `C[C@H](CO)N1C[C@H](C)[C@@H](CN(C)C(=O)Nc2ccc3c(c2)OCO3)Oc2c(cccc2N(C)C)C1=O`, the inhibition was 12.3%. On to `O=C(NC(=S)Nc1ccccc1N1CCCCC1)c1ccc(F)cc1`, for which the inhibition is 32.4%. Take `CCSc1ncnc2c(C#N)c3n(c12)CCCCC3`: the inhibition was -13.6%. For `COc1ccc(NC(=O)CN(C)C(=O)CNC(=O)C2CCCCC2)cc1` the value was 3.37%; for `CN1C/C(=C/c2cccs2)C(=O)/C(=C\c2cccs2)C1`, 19.2%; for `COc1ccc(-c2onc(C)c2-c2ccc3c(c2)OCCO3)c(O)c1`, 22.7%. For `O=C(Cn1cnc2c(OCc3ccccc3)ncnc21)NCc1nc2ccccc2[nH]1`, the inhibition is -4.29%.

Take `CCOC(=O)C1CCN(CCC(=O)Nc2cccc(C)c2)CC1`: the inhibition was 11.5%.

With `CC(C)CCN1CCC(C)(NC(=O)c2ccccc2)C1=O` (centres undefined), the inhibition is 10.4%. `CCOC(=O)C1=C(C)NC(=O)N(C(C)=O)C1c1ccc(Cl)cc1` (centres undefined): the inhibition is 26.5%. For `COC(=O)C(C)NC(=O)COc1ccc2ccccc2c1` (centres undefined) the value was 8.45%. `O=C(CCCC(=O)N1CCN(c2cccc(Cl)c2)CC1)c1ccccc1`: the inhibition is 29.5%. `Cn1c2ccccc2n2c(=O)c(=O)n(CC(=O)c3ccc(F)cc3)nc12`: the inhibition is -14.7%. Turning to `Cn1nc(C(C)(C)C)c([N+](=O)[O-])c1C(N)=O`, the inhibition was -18.4%. The result for `CCN1CCN(c2nc(Nc3cccc(F)c3)nc(N)c2[N+](=O)[O-])CC1` reads 9.58%; that for `COc1ccc(C(C[N+](=O)[O-])n2nc(C)cc2C)cc1` (centres undefined), 43.3% (active); that for `COC1=C(N2CCOCC2)C(=O)c2ccccc2C1=O`, 9.96%. As for `CC1=C(C(N)=O)C(c2ccc3c(c2)OCO3)n2nc(-c3cccc(C)c3)nc2N1` (centres undefined), the inhibition was 0.453%.

Take `CCOC(=O)N1CCC(N(CCOC)C(=O)Nc2ccc(C)c(C)c2)CC1`: the inhibition was 26.7%. For `O=c1c(-c2ccc3c(c2)OCCO3)c(C(F)(F)F)oc2cc(O)cc(O)c12` the value was 44% (active); for `CCOc1ccc(C(CC(=O)O)NC(=O)Cc2ccccc2)cc1OC` (centres undefined), -13.2%; for `COc1ccc2[nH]c3c(c2c1)CCN1C(=O)C(CC(=O)NCc2cccc(C(F)(F)F)c2)C[C@H](C(=O)N2CCOCC2)[C@@]31C` (some centres undefined), 11%.

As for `COc1ccc(-c2cc(C3CCN(c4ncccc4[N+](=O)[O-])CC3)[nH]n2)cc1`, the inhibition is 49.2% (active).

With `Cc1ccccc1Nc1nnc(SCC(=O)c2cc3ccccc3o2)s1`, the inhibition is 43.5% (active).
